# Several values for one entry are separate records, joined by “and”; a condition that tells them apart may be missing. Identical values can stand only once. Results filed as inconclusive are left out. Where a call stands in place of a potency, no number is given. Unmarked numbers belong to inactive results. Activity calls are given as the source filed them. The call rests on the fitted dose curve; in most records, active means well fitted curve in the direction sought with a large enough effect; inconclusive means small, poorly fitted or top-dose-only effect, or another doubt; inactive means no such curve, though single readings can be large; an effect the other way counts as inactive or inconclusive.
# Key:
# [1] = Viability qHTS for spleen associated tyrosine kinase inhibitor (SYKi) naive MV4-11 cells (AID 1963823); further: nearly all actives have a fitted effect of over 40% in size; further: potency means the concentration at half of the fitted maximal effect
# Method in brief: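 qHTS, SYK inhibitor-naive MV4-11; 500 cells/well; 72 hr compound exposure, 37 C; CellTiter-Glo added, 10 min RT; luminescence read.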
# [2] = Viability qHTS for spleen associated tyrosine kinase inhibitor (SYKi) drug resistant MV4-11 cells (AID 1963824); further: nearly all actives have a fitted effect of over 35% in size; further: potency means the concentration at half of the fitted maximal effect
# Method in brief: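 CellTiter-Glo luminescence, read 10 min after reagent addition, reports viability after a 72 hr compound exposure. Cells are an MV4-11 line made resistant to SYK inhibition, seeded at 500 per well onto compound-containing plates.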
# [3] = Quantitative highthroughput screen to assess conditional lethalithy of NOMO1 cells grown in RPMI1640 with untreated serum (RPMI+s) (AID 1963876); further: nearly all actives have a fitted effect of over 35% in size; further: potency means the concentration at half of the fitted maximal effect
# Method in brief: (§1)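 Each medium arm—HPLM with 10% dialyzed FBS, or RPMI1640 with 5 mM glucose and 10% untreated or dialyzed FBS—was screened against an 11-point, 3-fold compound titration for 48 h at 37 °C, with CellTiter-Glo luminescence as endpoint.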
# [4] = Quantitative highthroughput screen to assess conditional lethalithy of P12 Ichikawa cells grown in RPMI1640 with dialyzed fetal bovine serum (RPMI+ds) (AID 1963880); settings: Potency: P12-Ichikawa viability; further: nearly all actives have a fitted effect of over 35% in size; further: potency means the concentration at half of the fitted maximal effect
# Method in brief: as §1
# [5] = Quantitative highthroughput screen to assess conditional lethalithy of P12 Ichikawa cells grown in RPMI1640 with untreated serum (RPMI+s) (AID 1963881); settings: Potency: viability; further: nearly all actives have a fitted effect of over 35% in size; further: potency means the concentration at half of the fitted maximal effect; on Viability: series mostly up to about 46 µM
# Method in brief: as §1
# [6] = Quantitative highthroughput screen to assess conditional lethalithy of SEM cells grown in RPMI1640 with unreated serum (RPMI+s) (AID 1963883); further: nearly all actives have a fitted effect of over 35% in size; further: potency means the concentration at half of the fitted maximal effect
# Method in brief: as §1
# [7] = Cellular viability qHTS for adrenocortical cancer (ACC) cell line SW-13 (AID 1963989); settings: SW-13 ACC cells viability, CellTiter-Glo, 48 h; activity (max response): stronger effect = lower value; further: nearly all actives have a fitted effect of over 65% in size; further: potency means the concentration at half of the fitted maximal effect;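 on activity (max response): cells grown in serum-free medium with ITS supplement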
# Method in brief: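 Here, serum-free SW-13 cultures were dosed up to 46 uM. Following 48 h, ATP-dependent luminescence (CellTiter-Glo) reported viable cells, and logistic modeling produced IC50 values.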
# [8] = Cellular viability qHTS for adrenocortical cancer (ACC) cell line NCI-H295R (AID 1963990); further: nearly all actives have a fitted effect of over 60% in size; further: potency means the concentration at half of the fitted maximal effect
# Method in brief: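 Viability of NCI-H295R after 48 h of treatment (final up to 46 uM) measured through cellular ATP luminescence.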
# [9] = Quantitative highthroughput screen to assess conditional lethalithy of P12 Ichikawa cells grown in Human Plasma-Like Medium with dialyzed fetal bovine serum (HPLM+ds) (AID 1963879); settings: Potency: viability; further: nearly all actives have a fitted effect of over 35% in size; further: potency means the concentration at half of the fitted maximal effect; on Viability: series mostly up to about 46 µM
# Method in brief: as §1
# [10] = Quantitative highthroughput screen to assess conditional lethalithy of NOMO1 cells grown in RPMI1640 with dialyzed fetal bovine serum (RPMI+ds) (AID 1963877); further: nearly all actives have a fitted effect of over 30% in size; further: potency means the concentration at half of the fitted maximal effect; on Viability: series mostly up to about 46 µM
# Method in brief: as §1
# [11] = Quantitative highthroughput screen to assess conditional lethalithy of SEM cells grown in Human Plasma-Like Medium with dialyzed fetal bovine serum (HPLM+ds) (AID 1963882); further: nearly all actives have a fitted effect of over 35% in size; further: potency means the concentration at half of the fitted maximal effect; on Viability: series mostly up to about 46 µM
# Method in brief: as §1
# [12] = Quantitative highthroughput screen to assess conditional lethalithy of SEM cells grown in RPMI1640 with dialyzed fetal bovine serum (RPMI+ds) (AID 1963884)
# Method in brief: as §1
# [13] = Quantitative highthroughput screen to assess conditional lethalithy of NOMO1 cells grown in Human Plasma-Like Medium with dialyzed fetal bovine serum (HPLM+ds) (AID 1963878); further: nearly all actives have a fitted effect of over 35% in size; further: potency means the concentration at half of the fitted maximal effect
# Method in brief: as §1
compound,measurement,setting,value
CCc1c(C(=O)C(N)=O)c2c(OCC(=O)O)cccc2n1Cc1ccccc1,Potency,[1],inactive
same,Potency,[2],inactive
same,Potency,[3],inactive
same,Potency,[4],inactive
same,Potency,[5],inactive
same,Potency,[6],inactive
same,activity (max response),[7],-1.25%
same,Potency,[8],inactive
CC(C)C[C@H](CN)CC(=O)O,Potency,[1],inactive
same,Potency,[2],inactive
same,Potency,[9],inactive
same,Potency,[4],inactive
same,Potency,[5],inactive
same,activity (max response),[7],8.17%
same,Potency,[8],inactive
N[C@@H](Cc1ccc(Oc2cc(I)c(O)c(I)c2)c(I)c1)C(=O)O,Potency,[1],inactive
same,Potency,[2],inactive
same,activity (max response),[7],2.16%
CCOP(=O)(OCC)C(C)NC(=O)N(CCCl)N=O (configuration not stated),Potency,[1],inactive
same,Potency,[2],16.6 µM (active)
same,Potency,[10],inactive
same,Potency,[4],inactive
same,Potency,[11],inactive
same,Potency,[6],inactive
same,activity (max response),[7],3.2%
same,Potency,[8],inactive
CCC(=O)O[C@@H]1C=C2CCC3C(CCC4(C)C3CC[C@@H]4OC(=O)CC)C2CC1 (some centres not stated),Potency,[1],inactive
same,Potency,[2],inactive
same,activity (max response),[7],1.7%
O=C(N[C@H]1CN2CCC1CC2)c1ccc(Cl)cc1,Potency,[1],inactive
same,Potency,[2],inactive
same,Potency,[10],inactive
same,Potency,[9],inactive
same,Potency,[4],inactive
same,Potency,[11],inactive
same,Potency,[12],inactive
same,activity (max response),[7],3.8%
same,Potency,[8],inactive
CC(C)=C[C@@H]1[C@@H](C(=O)OCc2coc(Cc3ccccc3)c2)C1(C)C,Potency,[1],inactive
same,Potency,[2],inactive
same,activity (max response),[7],-18.7%
COc1ccc(N(C(=O)Oc2c(C)cccc2C)c2ccnc(Nc3ccc(N4CCN(C)CC4)cc3)n2)c(OC)c1,Potency,[1],1.48 µM (active)
same,Potency,[2],1.16 µM (active) and 2.35 µM (active)
same,Potency,[10],inactive
same,Potency,[9],inactive
same,Potency,[7],8.91 µM (active)
same,Potency,[8],12.6 µM (active)
COC[C@H]1OC(=O)c2coc3c2[C@@]1(C)C1=C(C3=O)C2CCC(=O)[C@@]2(C)C[C@H]1OC(C)=O (some centres not stated),Potency,[1],14.6 µM (active) and 3.32 µM (active)
same,Potency,[2],16.4 µM (active) and 3.72 µM (active)
same,Potency,[13],inactive
same,Potency,[4],inactive
same,Potency,[5],inactive
same,Potency,[6],inactive
CC(NC(C)(C)C)C(=O)c1cccc(Cl)c1 (configuration not stated),Potency,[1],inactive
same,Potency,[2],inactive
same,Potency,[13],5.9 µM (active)
same,Potency,[9],inactive
same,Potency,[8],inactive
C[C@]12CC[C@@H]3c4ccc(OC(=O)N(CCCl)CCCl)cc4CC[C@H]3[C@@H]1CC[C@@H]2OP(=O)(O)O,Potency,[1],inactive
same,Potency,[2],inactive
same,Potency,[13],18.7 µM (active)
same,Potency,[4],inactive
same,Potency,[5],inactive
same,Potency,[6],14.8 µM (active)
same,activity (max response),[7],-13.4%
same,Potency,[8],inactive
CCNC(=O)C[C@@H]1N=C(c2ccc(Cl)cc2)c2cc(OC)ccc2-n2c(C)nnc21,Potency,[1],411 nM (active) and 417 nM (active)
same,Potency,[2],461 nM (active) and 417 nM (active)
same,Potency,[11],0.935 µM (active)
same,activity (max response),[7],-15.2%
same,Potency,[8],inactive
O=C(O)c1nn(Cc2ccc(Cl)cc2Cl)c2ccccc12,Potency,[1],inactive
same,Potency,[2],inactive
same,Potency,[4],inactive
same,Potency,[5],inactive
same,Potency,[11],inactive
same,activity (max response),[7],8.06% and -12.7%
same,Potency,[8],inactive
CO/C1=C/C(C)=C\[C@@H](C)[C@@H](O)[C@@H](C)C/C(C)=C\C=C/[C@H](OC)[C@@H]([C@@H](C)[C@@H](O)[C@H](C)[C@@]2(O)C[C@@H](O)[C@H](C)[C@@H](C(C)C)O2)OC1=O,Potency,[1],0.0221 µM (active)
same,Potency,[2],0.0221 µM (active)
same,Potency,[7],0.245 µM (active)
CSCC[C@@H](NC(=O)[C@@H](Cc1ccccc1)NC(=O)CNC(=O)CNC(=O)[C@@H](N)Cc1ccc(O)cc1)C(=O)O,Potency,[1],inactive
same,Potency,[2],inactive
same,Potency,[4],inactive
same,Potency,[5],inactive
same,Potency,[8],inactive
C=CCN1CC[C@]23CCCC[C@H]2[C@H]1Cc1ccc(O)cc13,Potency,[1],inactive
same,Potency,[2],inactive
same,activity (max response),[7],-5.85%
C[C@H](N)C(=O)c1ccccc1,Potency,[1],inactive
same,Potency,[2],inactive
same,activity (max response),[7],-8.86%
CC1(C)C(=O)N(c2ccc(C#N)c(C(F)(F)F)c2)C(=S)N1Cc1ccc(-c2cn[nH]n2)cc1,Potency,[1],16.6 µM (active)
same,Potency,[2],14.8 µM (active)
same,Potency,[7],25.1 µM (active)
COC[C@@H](NC(C)=O)C(=O)NCc1ccccc1,Potency,[1],inactive
same,Potency,[2],inactive
same,Potency,[6],inactive
same,Potency,[12],inactive
same,activity (max response),[7],8.1% and 13.7%
same,Potency,[8],inactive
COc1ccc(C(=O)c2c(C)n(CCN3CCOCC3)c3ccccc23)cc1,Potency,[1],26.6 µM (active)
same,Potency,[2],16.6 µM (active)
same,Potency,[9],inactive
same,Potency,[11],inactive
same,Potency,[8],14.6 µM (active)
Cc1[nH]ncc1-c1cc2nc([C@@H]3CC4CCN3CC4)[nH]c(=O)c2s1,Potency,[1],3.32 µM (active)
same,Potency,[2],4.17 µM (active)
same,Potency,[7],28.2 µM (active)
CC(C)(C)c1cc(C=C(C#N)C#N)cc(Br)c1O,Potency,[1],16.6 µM (active)
same,Potency,[2],16.6 µM (active)
same,Potency,[3],inactive
same,Potency,[4],inactive
same,Potency,[6],inactive
same,activity (max response),[7],9.19%
same,Potency,[8],inactive
O=c1[nH]c2ccccc2n1C1CCN(Cc2ccc(-c3[nH]c4cc5ncnc5cc4nc3-c3ccccc3)cc2)CC1,Potency,[1],14.8 µM (active)
same,Potency,[2],1.84 µM (active)
same,Potency,[9],inactive
same,Potency,[5],inactive
same,Potency,[8],22.4 µM (active)
N=c1c2c(-c3ccccc3)c(-c3ccccc3)n(Cc3ccccc3)c2ncn1C1CCC(O)CC1 (configuration not stated),Potency,[1],0.525 µM (active)
same,Potency,[2],0.372 µM (active)
same,Potency,[4],16.6 µM (active)
same,Potency,[7],17.8 µM (active)
same,Potency,[8],8.91 µM (active)
O=[N+]([O-])/N=C1\NCCN1Cc1ccc(Cl)nc1,Potency,[1],inactive
same,Potency,[2],inactive
same,activity (max response),[7],-5.88%
NCC1(CC(=O)O)CCCCC1,Potency,[1],inactive
same,Potency,[2],inactive
same,Potency,[3],inactive
same,Potency,[4],inactive
same,Potency,[11],inactive
same,activity (max response),[7],12.5% and -5.41%
Cc1[nH]nc2ccc(-c3cncc(OC[C@@H](N)Cc4c[nH]c5ccccc45)c3)cc12,Potency,[1],0.0468 µM (active)
same,Potency,[2],65.1 nM (active) and 105 nM (active)
same,Potency,[3],1.18 µM (active)
same,Potency,[9],1.66 µM (active)
same,Potency,[5],1.48 µM (active)
same,Potency,[6],0.59 µM (active)
same,Potency,[7],0.708 µM (active)
same,Potency,[8],2.24 µM (active)
COc1cc(OC)c(OC)cc1C=O,Potency,[1],inactive
same,Potency,[2],inactive
same,Potency,[3],inactive
same,Potency,[9],inactive
same,Potency,[5],inactive
same,Potency,[11],inactive
same,activity (max response),[7],8.71%
O=C(CCl)c1ccc(Cl)cc1Cl,Potency,[1],inactive
same,Potency,[2],inactive
same,activity (max response),[7],-3.67%
Fc1ccc(C(OCCN2CCN(CCCc3ccccc3)CC2)c2ccc(F)cc2)cc1,Potency,[1],5.96 µM (active) and 6.61 µM (active)
same,Potency,[2],6.68 µM (active) and 6.61 µM (active)
same,Potency,[10],20.9 µM (active)
same,Potency,[7],5.8 µM (active) and 14.1 µM (active)
same,Potency,[8],4.61 µM (active) and 11.2 µM (active)
CC1(N2CCC(n3c([C@@H]4CCCNC4)nc4ccccc43)CC2)CCCCCCC1,Potency,[1],6.51 µM (active)
same,Potency,[2],9.2 µM (active) and 7.42 µM (active)
same,Potency,[10],16.6 µM (active)
same,Potency,[6],inactive
same,Potency,[7],28.2 µM (active)
same,Potency,[8],17.8 µM (active)
CC(C)[C@]12O[C@H]1[C@@H]1O[C@]13[C@]1(O[C@H]1C[C@H]1C4=C(CC[C@@]13C)C(=O)OC4)[C@@H]2O,Potency,[1],0.0166 µM (active)
same,Potency,[2],9.2 nM (active) and 16.6 nM (active)
same,Potency,[7],0.251 µM (active)
same,Potency,[8],0.316 µM (active)
O=c1cccc2n1CC1CNC[C@H]2C1,Potency,[1],inactive
same,Potency,[2],inactive
same,activity (max response),[7],-2.44%
same,Potency,[8],inactive
CCCCC1C(=O)NC(=O)N(C2CCCCC2)C1=O (configuration not stated),Potency,[1],inactive
same,Potency,[2],inactive
same,activity (max response),[7],-4.2%
same,Potency,[8],inactive
O=C(O)c1ccc2[nH]cc(CCCCN3CC=C(c4ccccc4)CC3)c2c1,Potency,[1],9.44 µM (active)
same,Potency,[2],inactive
same,activity (max response),[7],-1.83%
same,Potency,[8],inactive
C[C@@H]1O[C@@H](O[C@@H]2C=C3CC[C@@H]4[C@H](CC[C@]5(C)[C@@H](c6ccc(=O)oc6)CC[C@]45O)[C@@]3(C)CC2)[C@H](O)[C@H](O)[C@H]1O,Potency,[1],0.006 µM (active)
same,Potency,[2],0.0075 µM (active)
same,Potency,[7],11.2 nM (active) and 7.3 nM (active)
same,Potency,[8],11.2 nM (active) and 7.3 nM (active)
Cc1ncc(CNC(=O)N(CCCl)N=O)c(N)n1,Potency,[1],inactive
same,Potency,[2],inactive
same,activity (max response),[7],2.91%
same,Potency,[8],inactive
CC(C)NCC(O)c1ccc(N)c(C#N)c1 (configuration not stated),Potency,[1],inactive
same,Potency,[2],inactive
same,activity (max response),[7],6.97%
same,Potency,[8],inactive
